Outcome and AC50 data for five compounds are collected here from PubChem BioAssay (EPA / NIEHS).

For orientation: AC50 means the concentration at which the activity in the assay is half-maximal.

Experiment [1] can be described thus: ATG_GRE_CIS: Attagene CIS-FACTORIAL HepG2 Assay for human Glucocorticoid Response Elements (GRE) (AID 2282947). The conditions noted are these: HepG2 GRE cis-reporter, Attagene multiplex mRNA; actives raise or lower the signal. The method in brief: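 Following 24 h chemical exposure of transiently transfected HepG2 cells, total RNA was reverse-transcribed and reporter cDNA amplified, fluorescently labelled and sized by capillary electrophoresis. Signal gain or loss was fitted relative to DMSO vehicle.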

A short description of experiment [2]: ATG_ISRE_CIS: Attagene CIS-FACTORIAL HepG2 Assay for human Interferon Regulatory Factor 1 (IRF1) binding to an Interferon-Stimulated Response Element (ISRE) (AID 2282948). The conditions noted are these: HepG2 ISRE cis-reporter (Attagene), mRNA transcription readout; actives raise or lower the signal. The method in brief: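 Transiently transfected HepG2 cells carrying cis-element reporter units, dosed 24 hours. Reporter mRNA quantified by RT-PCR, fluorescent primer extension, HpaI digestion and capillary electrophoresis. Bidirectional fitting relative to DMSO.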

Experiment [3] in a line: ATG_M_32_CIS: Attagene CIS-FACTORIAL HepG2 Assay for M32 Transcription Factor (Internal Marker) (AID 2282949).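 Further: background control marker of the multiplexed CIS panel rather than a real target.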 The conditions noted are these: HepG2 Attagene cis-factorial M32 reporter, mRNA; actives raise or lower the signal. The method in brief:
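HepG2 cells transiently transfected with multiplexed cis-regulated reporter units, dosed 24 h. Reporter mRNA quantified by RT-PCR, 6-FAM labelling, HpaI digestion and capillary electrophoresis; bidirectional fit vs DMSO.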

Experiment [4] in a line: ATG_M_06_CIS: Attagene CIS-FACTORIAL HepG2 Assay for M06 Transcription Factor (Internal Marker) (AID 2282950). The conditions noted are these: HepG2 Attagene CIS-FACTORIAL M06 internal marker reporter; actives raise or lower the signal. The method in brief:
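Fluorescence-labelled RT-PCR products from cis-promoter reporter units, cut with HpaI and resolved by capillary electrophoresis, give the signal. Cells are human HepG2, dosed for 24 h. Serves as background control, fitted relative to DMSO.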

Experiment [5] concerns the target Hepatocyte nuclear factor 6 (Homo sapiens) (UniProt Q9UBC0). In words: ATG_HNF6_CIS: Attagene CIS-FACTORIAL HepG2 Assay for human Hepatocyte Nuclear Factor 6 (HNF6) (AID 2282952). As to conditions: HepG2 Attagene cis-factorial HNF6 reporter transcription; actives raise or lower the signal. The method in brief: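 HepG2, transient MRTU transfection (cis promoters); 24 h chemical exposure; total RNA → oligo(dT) RT → PCR → 6-FAM labelling → HpaI cut → CE; bidirectional fit vs DMSO.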

Experiment [6] deals with Heat shock factor protein 1 (Homo sapiens) (UniProt Q00613). In words: ATG_HSE_CIS: Attagene CIS-FACTORIAL HepG2 Assay for human Heat Shock Transcription Factor 1 (HSE) (AID 2282953). As to conditions: HepG2 HSE cis-reporter, Attagene RNA transcription; actives raise or lower the signal. The method in brief:
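After a 24 h incubation with test chemical, transfected HepG2 cells were harvested for RNA; reporter transcripts were measured by RT-PCR and capillary electrophoresis. Values reflect gain or loss of signal relative to DMSO.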

Experiment [7] is described as follows: ATG_PBREM_CIS: Attagene CIS-FACTORIAL HepG2 Assay for human Phenobarbital-responsive Enhancer Module (PBREM) (AID 2282955). As to conditions: HepG2 PBREM cis-reporter, Attagene multiplexed transcription; actives raise or lower the signal. The method in brief: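 Endogenous transcription factors in human liver HepG2 cells drive a PBREM cis-element reporter, whose transcript level after 24 h treatment is quantified by RT-PCR with capillary electrophoresis; activity fitted in both directions against DMSO.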

Experiment [8] is described as follows: ATG_PXRE_CIS: Attagene CIS-FACTORIAL HepG2 Assay for human Pregnane X Receptor Element (PXRE) (AID 2282957). As to conditions: HepG2 Attagene CIS-FACTORIAL PXRE reporter, mRNA; actives raise or lower the signal. The method in brief:
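Transfect HepG2 with MRTUs (cis promoter elements); dose chemical, incubate 24 h; isolate RNA, RT with oligo(dT), PCR, 6-FAM label, HpaI cut, CE. Gain/loss fit vs DMSO.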

Experiment [9] in a line: ATG_PPRE_CIS: Attagene CIS-FACTORIAL HepG2 Assay for human Peroxisome Proliferator-activated Response Element (PPRE) (AID 2282958). The conditions noted are these: HepG2 PPRE cis-element reporter, Attagene transcription factor profiling; actives raise or lower the signal. The method in brief: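 HepG2, transient MRTU transfection (cis promoter elements, endogenous TFs). 24 h dosing. RNA → oligo(dT) RT → PCR → 6-FAM primer extension → HpaI digest → CE. Bidirectional fit vs DMSO.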

Experiment [10] in a line: ATG_Sox_CIS: Attagene CIS-FACTORIAL HepG2 Assay for human SRY-box transcription factor (SOX) (AID 2282960). The conditions noted are these: HepG2 Attagene cis-factorial SOX reporter, mRNA; actives raise or lower the signal. The method in brief:
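Endogenous factor activity in human liver HepG2 cells carrying transfected cis-regulated reporter units. RNA taken 24 h post-dose, reverse-transcribed, PCR-amplified and sized by capillary electrophoresis. Gain or loss of signal fitted relative to DMSO.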

Experiment [11] has as its target Transcription factor Sp1 (Homo sapiens) (UniProt P08047). In words: ATG_Sp1_CIS: Attagene CIS-FACTORIAL HepG2 Assay for human Specificity Protein 1 (Sp1) (AID 2282961). As to conditions: HepG2 Sp1 cis-reporter transcription, actives raise or lower the signal. The method in brief: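 Transient MRTU-transfected HepG2, 24 h compound exposure. Total RNA → oligo(dT) RT → PCR of reporter → 6-FAM primer extension → HpaI digest → CE. Endpoint fitted both directions vs DMSO.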

Experiment [12] can be described thus: ATG_SREBP_CIS: Attagene CIS-FACTORIAL HepG2 Assay for human Sterol Regulatory Element Binding (SREBP) (AID 2282962). As to conditions: HepG2 Attagene cis-factorial SREBP reporter, mRNA; actives raise or lower the signal. The method in brief:
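HepG2 cells transiently transfected with multiplexed cis-promoter reporter units sensing endogenous transcription factors; reporter mRNA measured 24 h after dosing by RT-PCR, 6-FAM labeling, HpaI digestion and capillary electrophoresis. Bidirectional fit versus DMSO.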

Experiment [13] concerns the target Signal transducer and activator of transcription 3 (Homo sapiens) (UniProt P40763). The experiment is described as follows: ATG_STAT3_CIS: Attagene CIS-FACTORIAL HepG2 Assay for human Signal Transducer and Activator of Transcription 3 (STAT3) (AID 2282963). The conditions noted are these: HepG2, Attagene cis-factorial STAT3 reporter transcription; actives raise or lower the signal. The method in brief: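 Transcript-level reporter assay. HepG2 transient MRTU transfection, 24 h exposure, fluorescence detection after RT-PCR and CE; DMSO baseline.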

Experiment [14] can be described thus: ATG_MRE_CIS: Attagene CIS-FACTORIAL HepG2 Assay for human Metal Responsive Element (MRE) (AID 2282954). As to conditions: HepG2 MRE cis-reporter transcription, Attagene multiplex; actives raise or lower the signal. The method in brief: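 Step one: transfect HepG2 with cis-regulated reporter units. Step two: dose 24 h. Step three: isolate RNA, RT-PCR, 6-FAM label, HpaI digest, capillary electrophoresis. Fit bidirectionally to DMSO.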

Experiment [15] has as its target Paired box protein Pax-6 (Homo sapiens) (UniProt P26367). In words: ATG_Pax6_CIS: Attagene CIS-FACTORIAL HepG2 Assay for human Paired Box 6 (PAX6) (AID 2282956). The conditions noted are these: HepG2 CIS-FACTORIAL PAX6 reporter transcription, RNA readout; actives raise or lower the signal. The method in brief:
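HepG2 cells transiently transfected with cis-promoter-driven multiplexed reporter units sensing endogenous transcription factor activity; 24 h chemical exposure. Reporter mRNA quantified by RT-PCR, 6-FAM labelling, HpaI digestion and capillary electrophoresis; bidirectional fit versus DMSO baseline.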

The nature of experiment [16]: ATG_RORE_CIS: Attagene CIS-FACTORIAL HepG2 Assay for human RAR-related Orphan Receptor Element (RORE) (AID 2282959). The conditions noted are these: HepG2 Attagene cis-factorial RORE reporter, mRNA; actives raise or lower the signal. The method in brief: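 Transient MRTU transfection of human HepG2 liver cells (FuGene 6); 24 h compound exposure; TriZol RNA, oligo(dT) RT, PCR, FAM labeling, HpaI cut, CE fragment analysis. DMSO = negative control/baseline.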

Experiment [17] is described as follows: ATG_TA_CIS: Attagene CIS-FACTORIAL HepG2 Assay for human TA Basal Promoter (AID 2282964). As to conditions: HepG2 Attagene CIS-factorial TA basal promoter reporter; actives raise or lower the signal. The method in brief:
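Multiplexed mRNA reporter assay, HepG2, 24 h. Reporter cDNA amplified, 6-FAM primer-extended, HpaI-cut, CE-sized; DMSO = negative control and baseline.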

Experiment [18] in a line: ATG_TCF_b_cat_CIS: Attagene CIS-FACTORIAL HepG2 Assay for human T-Cell-Factor with beta-catenin (TCF/b-cat) (AID 2282965). The conditions noted are these: HepG2 TCF/beta-catenin cis-reporter transcription, actives raise or lower the signal. The method in brief:
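Using capillary electrophoresis as the read-out, labelled reporter cDNA fragments from transiently transfected HepG2 were sized and quantified. Exposure lasted 24 hours; activity in either direction was referenced to DMSO.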

The target in experiment [19] is Hypoxia-inducible factor 1-alpha (Homo sapiens) (UniProt Q16665). The experiment is described as follows: ATG_HIF1a_CIS: Attagene CIS-FACTORIAL HepG2 Assay for human Hypoxia Inducible Factor 1 (HIF1A) (AID 2282951). As to conditions: HepG2 Attagene cis-factorial HIF1a reporter transcription; actives raise or lower the signal. The method in brief:
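Transient MRTU transfection of human HepG2 liver cells, 24 h compound treatment, then total RNA isolation, oligo(dT) reverse transcription, PCR amplification, fluorescent labelling and capillary electrophoresis of reporter fragments. Gain or loss relative to DMSO.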

Activity calls are given as the source filed them. How the source made its calls: active means hit-call score of the fitted dose curve at least 0.9, where 1 is the maximum; inactive means score below 0.9.

Chain of Transcription factor Sp1 (Homo sapiens) (P08047 whole entry, looked up): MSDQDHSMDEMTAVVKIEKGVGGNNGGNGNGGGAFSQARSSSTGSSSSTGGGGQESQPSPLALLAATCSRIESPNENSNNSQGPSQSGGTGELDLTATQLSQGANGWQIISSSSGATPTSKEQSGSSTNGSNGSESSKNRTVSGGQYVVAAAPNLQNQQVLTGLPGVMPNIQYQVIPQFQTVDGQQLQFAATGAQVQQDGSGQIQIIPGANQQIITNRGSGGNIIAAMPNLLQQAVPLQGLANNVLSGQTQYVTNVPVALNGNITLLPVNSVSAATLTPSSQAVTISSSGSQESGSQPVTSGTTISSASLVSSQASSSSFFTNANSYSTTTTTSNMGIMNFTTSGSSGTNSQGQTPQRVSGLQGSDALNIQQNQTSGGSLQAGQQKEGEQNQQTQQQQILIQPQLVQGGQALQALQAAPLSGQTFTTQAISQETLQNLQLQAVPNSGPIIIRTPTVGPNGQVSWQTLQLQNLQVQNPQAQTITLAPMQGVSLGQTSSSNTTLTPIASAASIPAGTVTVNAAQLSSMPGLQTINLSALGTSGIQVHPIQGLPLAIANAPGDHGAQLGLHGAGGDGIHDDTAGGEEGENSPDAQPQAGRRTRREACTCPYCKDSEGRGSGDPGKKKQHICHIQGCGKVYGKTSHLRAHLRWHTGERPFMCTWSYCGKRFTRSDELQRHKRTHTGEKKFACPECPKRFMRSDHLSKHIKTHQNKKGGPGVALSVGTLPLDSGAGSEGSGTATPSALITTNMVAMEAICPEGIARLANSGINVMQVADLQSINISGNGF
Chain of Signal transducer and activator of transcription 3 (Homo sapiens) (P40763 whole entry, looked up): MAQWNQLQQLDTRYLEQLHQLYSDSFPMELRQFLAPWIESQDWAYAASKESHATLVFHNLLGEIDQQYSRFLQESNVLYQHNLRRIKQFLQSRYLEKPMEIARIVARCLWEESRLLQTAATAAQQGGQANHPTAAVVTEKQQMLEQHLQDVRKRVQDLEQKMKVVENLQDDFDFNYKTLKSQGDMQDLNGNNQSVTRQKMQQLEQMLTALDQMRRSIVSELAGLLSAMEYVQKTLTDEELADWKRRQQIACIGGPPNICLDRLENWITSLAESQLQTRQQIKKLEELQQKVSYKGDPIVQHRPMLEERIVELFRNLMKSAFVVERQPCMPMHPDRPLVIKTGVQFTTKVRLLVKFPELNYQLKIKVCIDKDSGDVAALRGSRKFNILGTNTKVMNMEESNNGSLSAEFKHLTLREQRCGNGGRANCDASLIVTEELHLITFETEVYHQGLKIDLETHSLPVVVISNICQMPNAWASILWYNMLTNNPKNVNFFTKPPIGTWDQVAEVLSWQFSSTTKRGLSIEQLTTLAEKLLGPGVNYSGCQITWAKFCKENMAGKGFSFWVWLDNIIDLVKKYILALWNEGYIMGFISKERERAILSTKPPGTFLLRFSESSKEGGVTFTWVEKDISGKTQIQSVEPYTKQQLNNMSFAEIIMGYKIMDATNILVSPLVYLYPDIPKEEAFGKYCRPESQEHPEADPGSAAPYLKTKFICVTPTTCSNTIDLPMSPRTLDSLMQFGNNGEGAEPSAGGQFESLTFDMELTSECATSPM
Chain of Paired box protein Pax-6 (Homo sapiens) (P26367 whole entry, looked up): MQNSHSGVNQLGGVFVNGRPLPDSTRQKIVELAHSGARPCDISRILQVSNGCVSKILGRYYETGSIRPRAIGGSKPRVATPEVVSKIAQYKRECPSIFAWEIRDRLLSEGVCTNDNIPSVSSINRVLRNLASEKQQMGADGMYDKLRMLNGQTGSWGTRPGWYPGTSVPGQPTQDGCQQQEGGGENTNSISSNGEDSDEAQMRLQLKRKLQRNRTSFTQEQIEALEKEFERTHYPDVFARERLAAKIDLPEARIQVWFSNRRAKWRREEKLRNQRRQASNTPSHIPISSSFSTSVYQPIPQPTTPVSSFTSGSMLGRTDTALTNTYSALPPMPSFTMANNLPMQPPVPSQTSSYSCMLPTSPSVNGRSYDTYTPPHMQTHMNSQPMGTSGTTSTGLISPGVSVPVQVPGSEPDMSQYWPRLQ
Chain of Heat shock factor protein 1 (Homo sapiens) (Q00613 whole entry, looked up): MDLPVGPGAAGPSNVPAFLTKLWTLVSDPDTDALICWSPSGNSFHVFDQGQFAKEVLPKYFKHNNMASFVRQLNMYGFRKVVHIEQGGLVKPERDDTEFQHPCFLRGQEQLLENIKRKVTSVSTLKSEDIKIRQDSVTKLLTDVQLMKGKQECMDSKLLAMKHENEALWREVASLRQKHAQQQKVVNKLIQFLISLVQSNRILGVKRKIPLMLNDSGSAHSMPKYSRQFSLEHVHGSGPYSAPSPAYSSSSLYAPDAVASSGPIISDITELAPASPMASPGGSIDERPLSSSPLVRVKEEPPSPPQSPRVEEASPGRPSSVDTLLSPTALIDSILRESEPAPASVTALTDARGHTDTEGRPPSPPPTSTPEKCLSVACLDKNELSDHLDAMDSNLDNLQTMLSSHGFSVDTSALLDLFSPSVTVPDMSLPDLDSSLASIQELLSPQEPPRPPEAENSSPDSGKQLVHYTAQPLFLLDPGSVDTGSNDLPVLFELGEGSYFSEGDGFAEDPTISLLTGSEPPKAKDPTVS
Chain of Hepatocyte nuclear factor 6 (Homo sapiens) (Q9UBC0 whole entry, looked up): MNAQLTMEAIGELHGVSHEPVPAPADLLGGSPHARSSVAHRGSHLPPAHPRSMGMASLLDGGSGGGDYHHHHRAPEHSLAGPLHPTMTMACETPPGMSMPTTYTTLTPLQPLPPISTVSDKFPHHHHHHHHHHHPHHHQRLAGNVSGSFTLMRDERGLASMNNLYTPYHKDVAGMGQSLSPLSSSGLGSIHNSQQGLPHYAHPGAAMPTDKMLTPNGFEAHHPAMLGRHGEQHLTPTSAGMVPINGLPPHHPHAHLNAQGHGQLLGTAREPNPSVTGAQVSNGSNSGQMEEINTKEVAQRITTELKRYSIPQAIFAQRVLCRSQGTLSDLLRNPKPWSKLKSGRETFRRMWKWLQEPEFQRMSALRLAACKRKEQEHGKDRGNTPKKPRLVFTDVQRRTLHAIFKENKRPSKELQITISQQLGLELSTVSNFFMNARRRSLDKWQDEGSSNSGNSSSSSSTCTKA
Chain of Hypoxia-inducible factor 1-alpha (Homo sapiens) (Q16665 whole entry, looked up, the tested form may be a part): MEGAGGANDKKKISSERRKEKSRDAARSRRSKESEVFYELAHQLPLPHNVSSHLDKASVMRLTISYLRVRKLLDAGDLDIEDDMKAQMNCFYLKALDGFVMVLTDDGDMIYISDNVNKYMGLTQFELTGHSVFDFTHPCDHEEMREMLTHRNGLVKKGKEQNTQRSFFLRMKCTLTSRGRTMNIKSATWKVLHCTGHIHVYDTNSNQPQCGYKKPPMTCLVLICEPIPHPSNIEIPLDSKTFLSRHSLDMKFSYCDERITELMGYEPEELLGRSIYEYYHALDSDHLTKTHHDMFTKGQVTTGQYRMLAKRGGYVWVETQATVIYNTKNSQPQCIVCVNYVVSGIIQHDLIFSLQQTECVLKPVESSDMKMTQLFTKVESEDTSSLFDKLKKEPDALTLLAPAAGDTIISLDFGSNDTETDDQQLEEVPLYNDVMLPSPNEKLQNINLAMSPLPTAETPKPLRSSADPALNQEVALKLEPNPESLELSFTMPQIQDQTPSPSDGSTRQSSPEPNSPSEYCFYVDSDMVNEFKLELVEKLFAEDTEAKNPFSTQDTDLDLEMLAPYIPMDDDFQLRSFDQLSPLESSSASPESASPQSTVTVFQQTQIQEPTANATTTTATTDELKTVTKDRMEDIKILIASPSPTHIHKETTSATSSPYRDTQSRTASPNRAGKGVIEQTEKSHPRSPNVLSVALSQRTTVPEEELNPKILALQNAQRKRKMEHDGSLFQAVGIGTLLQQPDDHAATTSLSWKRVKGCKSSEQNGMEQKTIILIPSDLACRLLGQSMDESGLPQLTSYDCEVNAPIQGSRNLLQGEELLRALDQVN

Turning to `O=c1cc(-c2ccccc2)oc2cc(O)cc(O)c12`, the compound was classed as inactive in experiment [1], in experiment [2], in experiment [3], in [4], in experiment [5] and in [6]. The outcome in experiment [7], in experiment [8], in [10], in [11], in experiment [12] and in experiment [13] was inactive. Besides, in experiment [9], the AC50 was 4.28 µM (active).
Regarding `Cc1cccc(Nc2ccccc2C(=O)O)c1C`, the outcome in experiment [1], in experiment [2], in [3], in [4], in experiment [5] and in [6] was inactive. Also, the compound was called inactive in experiment [15], in experiment [16], in [10], in experiment [12], in experiment [13] and in experiment [17]. The AC50 in [14] was 76.9 µM (active); in experiment [8], 14.1 µM (active); in [9], 18.2 µM (active); in [18], 19.8 µM (active).
Consider `CCOC(=S)SSC(=S)OCC`, for which the compound was classed as inactive in experiment [1], in experiment [2], in [3], in experiment [4], in experiment [5] and in [14]. The result in experiment [7], in experiment [15], in experiment [8], in [9], in [16] and in experiment [10] was inactive. The compound was classed as inactive in [11], in experiment [12], in experiment [13] and in experiment [18]. Also, the AC50 in experiment [6] is 157 µM (active).
In the case of `CN(C)c1ccc(O)c2c1C[C@H]1C[C@H]3[C@H](N(C)C)C(=O)C(C(N)=O)=C(O)[C@@]3(O)C(=O)C1=C2O`, the result in [1], in [2], in experiment [4], in [19], in [5] and in experiment [6] was inactive. For the same compound, the outcome in [14], in [7], in [15], in experiment [8], in [16] and in [10] was inactive. For the same compound, the compound was called inactive in [11], in [12] and in experiment [18].
Regarding `CCCCCCCCC=O`, the outcome in experiment [1], in [2], in experiment [4], in experiment [19], in [5] and in experiment [6] was inactive. Also, the compound was classed as inactive in [14], in [7], in experiment [15], in [8], in [16] and in experiment [10]. Further, the call in experiment [12], in experiment [13], in [17] and in experiment [18] was inactive.
